The source of these data is PubChem BioAssay (NCATS).

The test in a line: qHTS drug screen for cell cycle checkpoint inhibitors in PARPi-resistant BRCA-mutant ovarian cancer cell lines. (AID 1963452). The following applies: PEO1/OlaR viability, CellTiter-Glo luminescence, 96 h; for Z-AUC: stronger effect = lower value. The gist of the method: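 PEO1, PEO4 and PEO1/OlaR ovarian cancer cells, 600 per well, exposed 96 h at 37C to a dilution series. Viability read by CellTiter-Glo luminescence, normalized to DMSO and empty wells; activity summarized as Z-AUC.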
On the technique in general: Quantitative high-throughput screening tests each substance at several concentrations.

The mark [1] stands for this setting: measured here: PEO1 parental Z-AUC.

Calls of active or inactive are those of the source. Calls follow the shape of the full dose curve.
Potency is read from the fitted curve at half-maximal effect.

As to `Cc1ccccc1C(=O)Nc1ccc(C(=O)N2CCCC(O)c3cc(Cl)ccc32)c(C)c1` (stereo unspecified), the Z-AUC was -0.543 (inactive). Besides, the Z-AUC under setting [1] is -0.255. Where the note is “measured here: PEO4 Z-AUC”, the Z-AUC came to 0.00137.

Consider `FC(F)(F)c1ccc(Nc2nc3ccc(Oc4ccnc(-c5ncc(C(F)(F)F)[nH]5)c4)cc3[nH]2)cc1`, for which the Z-AUC is -0.52 (inactive). The Z-AUC under setting [1] was -0.706. Where the note is “measured here: PEO4 Z-AUC”, the Z-AUC is -1.16.

With `CCS(=O)(=O)Nc1ccc2[nH]c(O)c(C(=Nc3ccc(CN4CCCCC4)cc3)c3ccccc3)c2c1`, the Z-AUC is -1.37 (inactive). Besides, the Z-AUC under setting [1] is -1.2. Further, the Z-AUC (measured here: PEO4 Z-AUC) is -1.32.

Take `CCCCCCCCc1ccc(CCC(N)(CO)CO)cc1`: the Z-AUC was -0.00924 (inactive). The Z-AUC under setting [1] is -0.111. Besides, the Z-AUC (measured here: PEO4 Z-AUC) came to 0.091.

As for `CC(C)Oc1ccc(C(=O)N[C@H](CNC(=O)CN(C)C)Cc2ccc(-c3cn4cccc([C@H](C)O)c4n3)cc2)cc1Cl`, the Z-AUC was -1.44 (inactive). Moreover, under setting [1], the Z-AUC was -0.733. Also, the Z-AUC (measured here: PEO4 Z-AUC) is -1.18.

As to `CCN(CC)Cc1ccc2cc(COC(=O)Nc3ccc(C(=O)NO)cc3)ccc2c1`, the Potency was 977 nM (active). Also, the Z-AUC under setting [1] was -1.11. In addition, under “measured here: PEO4 Z-AUC”, the Z-AUC is -1.29.

Consider `CN(C)CC(=O)N1CCC(c2ccc(NC(=O)c3ncc(C#N)[nH]3)c(C3=CCCCC3)c2)CC1`, for which the Z-AUC is -1.11 (inactive). Also, the Z-AUC under setting [1] was -0.797. Moreover, the Z-AUC (measured here: PEO4 Z-AUC) is -0.584.

On to `COC(=O)[C@H](CCCN=C(N)N)NS(=O)(=O)c1ccc(C)cc1`, for which the Z-AUC is 1.53 (inactive). Moreover, under setting [1], the Z-AUC amounted to 1.46. Besides, where the note is “measured here: PEO4 Z-AUC”, the Z-AUC amounted to 1.

Consider `CC(C)C[C@H](NC(=O)CNC(=O)c1cc(Cl)ccc1Cl)B1OC(=O)CC(CC(=O)O)(C(=O)O)O1` (stereo partly specified), for which the Potency was 43.6 nM (active). The Z-AUC under setting [1] is -3.29. Moreover, where the note is “measured here: PEO4 Z-AUC”, the Z-AUC is -3.23.

For the molecule `CCOC(=O)C=C[C@H](C[C@@H]1CCNC1=O)NC(=O)[C@@H](CC(=O)[C@@H](NC(=O)c1cc(C)on1)C(C)C)Cc1ccc(F)cc1`, the Z-AUC is -0.315 (inactive). Moreover, the Z-AUC under setting [1] was -0.169. For the same molecule, the Z-AUC (measured here: PEO4 Z-AUC) came to 0.164.

Take `Cc1cnc(NC(=O)Nc2cc(Br)c(C)cc2OC[C@@H]2CNCCO2)cn1`: the Z-AUC was -0.43 (inactive). Further, the Z-AUC under setting [1] was -0.193. Where the note is “measured here: PEO4 Z-AUC”, the Z-AUC was -0.00574.

`COc1cc(O)c2c(c1)C1OC1C[C@H](O)[C@H](O)C(=O)C=CC[C@H](C)OC2=O` (stereo partly specified): the Z-AUC was 0.145 (inactive). In addition, the Z-AUC under setting [1] is -0.101. Besides, the Z-AUC (measured here: PEO4 Z-AUC) was -0.574.

Take `COc1ccc(Nc2cc(-c3cnc(N)nc3)nc(N3CCOCC3)n2)cn1`: the Z-AUC was 0.44 (inactive). Under setting [1], the Z-AUC is -0.145. Further, for the setting “measured here: PEO4 Z-AUC”, the Z-AUC came out at 0.339.

Consider `CN(CC(=O)N(Cc1ccc(C2CCCCC2)cc1)c1ccc(C(=O)O)c(O)c1)S(=O)(=O)c1c(F)c(F)c(F)c(F)c1F`, for which the Z-AUC was 0.87 (inactive). In addition, the Z-AUC under setting [1] worked out at 0.115. In addition, for the setting “measured here: PEO4 Z-AUC”, the Z-AUC was 0.274.

With `CCc1c(O)cc(O)c(C(=O)c2ccc(OCCN3CCOCC3)c(OC)c2)c1CC(=O)N(CCOC)CCOC`, the Z-AUC is -0.361 (inactive). The Z-AUC under setting [1] is -0.538. Moreover, the Z-AUC (measured here: PEO4 Z-AUC) came to 0.145.

For `CN(C)c1ccc2cc(C(=O)N[C@@H](CCCN=C(N)CCl)C(=O)NCc3ccccc3)ccc2c1`, the Z-AUC was 1.15 (inactive). The Z-AUC under setting [1] is 0.744. The Z-AUC (measured here: PEO4 Z-AUC) was determined as 1.03.

Turning to `CCCCOc1ccc(C(=O)Nc2ccc(F)cc2F)cc1`, the Z-AUC was -0.387 (inactive). Also, under setting [1], the Z-AUC is -0.847. The Z-AUC (measured here: PEO4 Z-AUC) was -0.905.

Take `C#Cc1cccc(Nc2ncnc3cc(OCCOC)c(OCCO)cc23)c1`: the Z-AUC is 0.364 (inactive). Also, under setting [1], the Z-AUC worked out at 0.383. Further, the Z-AUC (measured here: PEO4 Z-AUC) turned out to be 0.173.

On to `O=C(O)c1ccc(Nc2ncc3c(n2)-c2ccc(Cl)cc2C(c2c(F)cccc2F)=NC3)cc1`, for which the Z-AUC was 0.584 (inactive). Also, the Z-AUC under setting [1] amounted to 0.311. In addition, the Z-AUC (measured here: PEO4 Z-AUC) was -0.364.

Consider `N#Cc1cc(NC(=O)Nc2nnc(-c3ccncc3)s2)ccc1-c1cn[nH]c1`, for which the Z-AUC was -0.0161 (inactive). Moreover, the Z-AUC under setting [1] came out at 0.0346. Moreover, the Z-AUC (measured here: PEO4 Z-AUC) was 0.15.

On to `NC(=O)N1CCC(CC(=O)N2CCC([C@H]3c4ncc(Br)cc4CCc4cc(Cl)cc(Br)c43)CC2)CC1`, for which the Z-AUC was -0.923 (inactive). Under setting [1], the Z-AUC is -0.883. Further, the Z-AUC (measured here: PEO4 Z-AUC) is -0.991.

With `CCc1nc(-c2cccc(C)c2)c(-c2ccnc(NC(=O)c3ccccc3)c2)s1`, the Z-AUC was -0.209 (inactive). For the same molecule, under setting [1], the Z-AUC came to 0.57. For the setting “measured here: PEO4 Z-AUC”, the Z-AUC was found to be 0.812.

`COc1cc(C[C@@H](CO)[C@H](CO)Cc2ccc(O)c(OC)c2)ccc1O`: the Z-AUC is 0.833 (inactive). Moreover, the Z-AUC under setting [1] is 0.526. For the same molecule, the Z-AUC (measured here: PEO4 Z-AUC) stood at 0.516.

For `N#CNC(=NCCCCCCOc1ccc(Cl)cc1)Nc1ccncc1`, the Potency was 34.7 nM (active). The Z-AUC under setting [1] is -3.38. Also, the Z-AUC (measured here: PEO4 Z-AUC) was -3.13.

Turning to `O=C(O)CCCCC(CCSCc1ccccc1)SCc1ccccc1` (stereo unspecified), the Z-AUC was 1.05 (inactive). Moreover, under setting [1], the Z-AUC is 1.63. The Z-AUC (measured here: PEO4 Z-AUC) was 1.32.

As for `C=Cc1c(C)c2cc3nc(cc4[nH]c(cc5nc(cc1[nH]2)C(C)=C5CCC(=O)O)c(CCC(=O)OC)c4C)[C@@]1(C)C3=CC=C(C(=O)OC)[C@H]1C(=O)OC`, the Z-AUC is 0.838 (inactive). Under setting [1], the Z-AUC is 1.25. Besides, the Z-AUC (measured here: PEO4 Z-AUC) was 1.36.

Turning to `c1cc(CN2CCCNCCNCCCNCC2)ccc1CN1CCCNCCNCCCNCC1`, the Z-AUC was 0.916 (inactive). Moreover, under setting [1], the Z-AUC is 0.744. Also, the Z-AUC (measured here: PEO4 Z-AUC) is 1.11.

Take `Oc1cc(-c2nc(-c3ccccc3)[nH]c2-c2ccncc2)ccc1Cl`: the Z-AUC was -0.516 (inactive). Besides, the Z-AUC under setting [1] is -0.935. Besides, the Z-AUC (measured here: PEO4 Z-AUC) was -1.11.

On to `NC(=O)Nc1sc(-c2ccc(F)cc2)cc1C(N)=O`, for which the Z-AUC is -1.29 (inactive). Besides, the Z-AUC under setting [1] is -1.13. Moreover, for the setting “measured here: PEO4 Z-AUC”, the Z-AUC was -1.05.

On to `NC(=NCCCCCCN=C(N)N=C(N)Nc1ccc(Cl)cc1)N=C(N)Nc1ccc(Cl)cc1`, for which the Z-AUC is 0.994 (inactive). Besides, the Z-AUC under setting [1] amounted to 0.0732. The Z-AUC (measured here: PEO4 Z-AUC) is -0.00855.

With `C[C@@H]1C(=O)O[C@H]2CC34[C@H]5C[C@@H](C(C)(C)C)C36[C@H](OC(=O)[C@@H]6O)O[C@@]4(C(=O)O5)[C@]21O` (stereo partly specified), the Z-AUC is 0.793 (inactive). Besides, under setting [1], the Z-AUC worked out at 0.5. The Z-AUC (measured here: PEO4 Z-AUC) is 0.284.

On to `c1coc(CNc2ncnc3nc[nH]c23)c1`, for which the Z-AUC was 0.877 (inactive). Besides, the Z-AUC under setting [1] was determined as 0.956. The Z-AUC (measured here: PEO4 Z-AUC) was found to be 1.1.
